Reference: PubChem BioAssay AID1159580 (chemical genetic matrix, 2015)
Several values for one entry are separate records, joined by “and”; a condition that tells them apart may be missing. Equal entries are not always repeated. About 2,000 (36%) of roughly 5,500 compounds were called active. Not shown: some 18% with an inconclusive outcome. No stated cut-off is given here; in the data, active means normalized growth mostly below about 0.91 (no sharp cut-off); inconclusive means no clear call, values can overlap the other calls; inactive means mostly above about 0.92. This is one part of the list.

Assay: chemical genetic growth profiling, strain panel (AID 1159580);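 further: tested at 20 µM; growth read once vehicle control cultures reached saturation at 30 °C; 1 = growth at the plate median or of vehicle wells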
Details: S. cerevisiae deletion strains, growth OD

Measured: normalized growth

CN(C)C(=S)SSC(=S)N(C)C
inactive: locus YDL185W, strain tfp1, stronger effect = lower value 0.967
active: locus YAL013W, strain DEP1, stronger effect = lower value 0.0581 | locus YAL021C, strain ccr4, stronger effect = lower value 0.0666 | locus YAL026C, strain drs2, stronger effect = lower value 0.0601 | locus YAL030W, strain snc1, stronger effect = lower value 0.0553 | locus YBL061C, strain skt5, stronger effect = lower value 0.0618 | locus YBR009C, strain hhf1, stronger effect = lower value 0.0687 | locus YBR021W, strain FUR4, stronger effect = lower value 0.0817 | locus YBR023C, strain chs3, stronger effect = lower value 0.061 | locus YBR171W, strain sec66, stronger effect = lower value 0.074 | locus YBR229C, strain ROT2, stronger effect = lower value 0.048 | locus YBR231C, strain swc5, stronger effect = lower value 0.0647 | locus YBR279W, strain paf1, stronger effect = lower value 0.0589 | locus YCL011C, strain gbp2, stronger effect = lower value 0.0557 | locus YCL016C, strain dcc1, stronger effect = lower value 0.0628 | locus YCL029C, strain bik1, stronger effect = lower value 0.0606 | locus YCL061C, strain MRC1, stronger effect = lower value 0.0642 | locus YCL069W, strain vba3, stronger effect = lower value 0.0641 | locus YCR088W, strain abp1, stronger effect = lower value 0.0578 | locus YDL005C, strain med2, stronger effect = lower value 0.0735 | locus YDL035C, strain GPR1, stronger effect = lower value 0.0496 | locus YDL040C, strain nat1, stronger effect = lower value 0.0566 | locus YDL074C, strain BRE1, stronger effect = lower value 0.08 | locus YDL101C, strain DUN1, stronger effect = lower value 0.0541 | locus YDL134C, strain PPH21, stronger effect = lower value 0.048 | locus YDL192W, strain arf1, stronger effect = lower value 0.0606 | locus YDR001C, strain nth1, stronger effect = lower value 0.0555 | locus YDR069C, strain doa4, stronger effect = lower value 0.0622 | locus YDR101C, strain arx1, stronger effect = lower value 0.0568 | locus YDR137W, strain rgp1, stronger effect = lower value 0.0857 | locus YDR150W, strain NUM1, stronger effect = lower value 0.0561 | locus YDR159W, strain sac3, stronger effect = lower value 0.0951 | locus YDR162C, strain NBP2, stronger effect = lower value 0.0528 | locus YDR195W, strain ref2 0.147 | locus YDR297W, strain sur2, stronger effect = lower value 0.0586 | locus YDR318W, strain mcm21, stronger effect = lower value 0.0615 | locus YDR334W, strain swr1, stronger effect = lower value 0.0607 | locus YDR335W, strain msn5, stronger effect = lower value 0.0573 | locus YDR388W, stronger effect = lower value 0.0573 | locus YDR392W, strain spt3, stronger effect = lower value 0.0953 | locus YDR502C, strain sam2, stronger effect = lower value 0.0603 | locus YEL003W, strain gim4, stronger effect = lower value 0.0529 | locus YEL037C, strain rad23, stronger effect = lower value 0.0561 | locus YEL061C, strain CIN8 (second series), stronger effect = lower value 0.06 | locus YEL061C, strain CIN8, stronger effect = lower value 0.0482 | locus YER015W, strain faa2, stronger effect = lower value 0.0644 | locus YER016W, strain bim1, stronger effect = lower value 0.0587 | locus YER110C, stronger effect = lower value 0.0744 | locus YER111C, strain swi4, stronger effect = lower value 0.0843 | locus YER155C, strain BEM2 (second series), stronger effect = lower value 0.0839 | locus YER155C, strain BEM2, stronger effect = lower value 0.0634 | locus YER167W, strain BCK2, stronger effect = lower value 0.0494 | locus YFR010W, strain ubp6, stronger effect = lower value 0.067 | locus YGL078C, strain dbp3, stronger effect = lower value 0.0559 | locus YGL086W, strain mad1, stronger effect = lower value 0.0545 | locus YGL167C, strain pmr1, stronger effect = lower value 0.0722 | locus YGL173C, strain kem1, stronger effect = lower value 0.0644 | locus YGL227W, strain vid30, stronger effect = lower value 0.0589 | locus YGL240W, strain doc1, stronger effect = lower value 0.0761 | locus YGL248W, strain PDE1, stronger effect = lower value 0.0464 | locus YGL253W, strain hxk2, stronger effect = lower value 0.0521 | locus YGR078C, strain PAC10, stronger effect = lower value 0.0501 | locus YGR135W, strain pre9, stronger effect = lower value 0.0684 | locus YGR229C, strain SMI1, stronger effect = lower value 0.0575 | locus YGR252W, strain gcn5, stronger effect = lower value 0.158 | locus YHR013C, strain ard1, stronger effect = lower value 0.107 | locus YHR027C, strain rpn1, stronger effect = lower value 0.0609 | locus YHR030C, strain SLT2, stronger effect = lower value 0.0503 and 0.115 | locus YHR079C, strain IRE1 (second series), stronger effect = lower value 0.0559 | locus YHR079C, strain IRE1, stronger effect = lower value 0.109 | locus YHR094C, strain hxt1, stronger effect = lower value 0.0581 | locus YHR129C, strain ARP1, stronger effect = lower value 0.0536 | locus YHR142W, strain chs7, stronger effect = lower value 0.0711 | locus YHR200W, strain rpn10, stronger effect = lower value 0.0592 | locus YIL066C, strain RNR3, stronger effect = lower value 0.0523 | locus YIL073C, strain SPO22, stronger effect = lower value 0.0945 | locus YIL125W, strain kgd1, stronger effect = lower value 0.0556 | locus YIR030C, strain dcg1, stronger effect = lower value 0.0579 | locus YJL092W, strain hpr5, stronger effect = lower value 0.0561 | locus YJL095W, strain BCK1 (second series), stronger effect = lower value 0.057 | locus YJL095W, strain BCK1, stronger effect = lower value 0.049 and 0.102 | locus YJL115W, strain asf1, stronger effect = lower value 0.0685 | locus YJL129C, strain trk1, stronger effect = lower value 0.0884 | locus YJL134W, strain LCB3, stronger effect = lower value 0.0489 | locus YJL154C, strain vps35, stronger effect = lower value 0.0623 | locus YJL164C, strain tpk1, stronger effect = lower value 0.0632 | locus YJL166W, strain qcr8, stronger effect = lower value 0.0627 | locus YJL168C, strain set2, stronger effect = lower value 0.0598 | locus YJL187C, strain SWE1 (second series), stronger effect = lower value 0.0476 | locus YJL187C, strain SWE1, stronger effect = lower value 0.0566 | locus YJR043C, strain POL32, stronger effect = lower value 0.0614 | locus YJR066W, strain TOR1, stronger effect = lower value 0.00175
